What was measured:
[1] = target: Fibroblast growth factor receptor 4 (Homo sapiens) (UniProt P22455); settings: at 1 µM;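 note: reported figure is the averaged percent inhibition of FGFR4, from the GSK PKIS kinase screening panel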
[2] = target: Tyrosine-protein kinase Fgr (Homo sapiens) (UniProt P09769); settings: at 0.1 µM
[3] = target: Tyrosine-protein kinase Fgr (Homo sapiens) (UniProt P09769); settings: at 1 µM
[4] = target: Vascular endothelial growth factor receptor 1 (Homo sapiens) (UniProt P17948); settings: at 0.1 µM
[5] = target: Vascular endothelial growth factor receptor 1 (Homo sapiens) (UniProt P17948); settings: at 1 µM
[6] = target: Receptor-type tyrosine-protein kinase FLT3 (Homo sapiens) (UniProt P36888); settings: at 0.1 µM
[7] = tested on: T1, Receptor-type tyrosine-protein kinase FLT3 (Homo sapiens), P36888 [D835Y]; settings: at 0.1 µM
T1 sequence (whole entry): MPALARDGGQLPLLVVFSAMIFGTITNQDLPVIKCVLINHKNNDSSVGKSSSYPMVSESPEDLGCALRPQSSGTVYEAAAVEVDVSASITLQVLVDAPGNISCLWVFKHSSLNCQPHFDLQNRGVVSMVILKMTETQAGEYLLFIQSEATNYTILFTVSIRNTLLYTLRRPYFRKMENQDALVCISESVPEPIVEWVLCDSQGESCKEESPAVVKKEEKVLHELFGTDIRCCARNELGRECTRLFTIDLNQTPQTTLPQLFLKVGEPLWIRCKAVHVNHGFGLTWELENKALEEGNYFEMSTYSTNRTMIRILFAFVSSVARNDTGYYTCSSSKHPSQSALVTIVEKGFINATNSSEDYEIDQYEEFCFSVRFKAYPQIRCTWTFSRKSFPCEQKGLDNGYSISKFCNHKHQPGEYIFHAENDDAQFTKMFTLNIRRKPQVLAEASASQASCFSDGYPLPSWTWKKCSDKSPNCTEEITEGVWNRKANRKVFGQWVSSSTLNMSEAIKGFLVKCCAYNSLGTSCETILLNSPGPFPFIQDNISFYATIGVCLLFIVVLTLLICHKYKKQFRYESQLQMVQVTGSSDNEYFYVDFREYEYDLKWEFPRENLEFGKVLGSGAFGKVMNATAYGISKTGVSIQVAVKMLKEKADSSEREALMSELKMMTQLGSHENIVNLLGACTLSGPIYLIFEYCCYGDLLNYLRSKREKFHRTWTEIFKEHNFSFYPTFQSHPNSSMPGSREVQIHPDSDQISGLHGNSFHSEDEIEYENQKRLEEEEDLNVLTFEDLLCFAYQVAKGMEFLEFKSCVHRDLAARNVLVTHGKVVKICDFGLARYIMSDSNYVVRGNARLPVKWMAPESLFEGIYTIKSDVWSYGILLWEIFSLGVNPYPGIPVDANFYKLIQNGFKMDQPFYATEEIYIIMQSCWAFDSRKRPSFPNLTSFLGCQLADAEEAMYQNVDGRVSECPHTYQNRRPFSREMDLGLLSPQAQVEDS

[8] = target: Non-receptor tyrosine-protein kinase TYK2 (Homo sapiens) (UniProt P29597); settings: at 1 µM;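 note: values are mean percent inhibition of TYK2 kinase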
[9] = target: T2, Tyrosine-protein kinase receptor TYRO3 (Homo sapiens) (UniProt Q06418); settings: at 0.1 µM
T2 sequence (whole entry): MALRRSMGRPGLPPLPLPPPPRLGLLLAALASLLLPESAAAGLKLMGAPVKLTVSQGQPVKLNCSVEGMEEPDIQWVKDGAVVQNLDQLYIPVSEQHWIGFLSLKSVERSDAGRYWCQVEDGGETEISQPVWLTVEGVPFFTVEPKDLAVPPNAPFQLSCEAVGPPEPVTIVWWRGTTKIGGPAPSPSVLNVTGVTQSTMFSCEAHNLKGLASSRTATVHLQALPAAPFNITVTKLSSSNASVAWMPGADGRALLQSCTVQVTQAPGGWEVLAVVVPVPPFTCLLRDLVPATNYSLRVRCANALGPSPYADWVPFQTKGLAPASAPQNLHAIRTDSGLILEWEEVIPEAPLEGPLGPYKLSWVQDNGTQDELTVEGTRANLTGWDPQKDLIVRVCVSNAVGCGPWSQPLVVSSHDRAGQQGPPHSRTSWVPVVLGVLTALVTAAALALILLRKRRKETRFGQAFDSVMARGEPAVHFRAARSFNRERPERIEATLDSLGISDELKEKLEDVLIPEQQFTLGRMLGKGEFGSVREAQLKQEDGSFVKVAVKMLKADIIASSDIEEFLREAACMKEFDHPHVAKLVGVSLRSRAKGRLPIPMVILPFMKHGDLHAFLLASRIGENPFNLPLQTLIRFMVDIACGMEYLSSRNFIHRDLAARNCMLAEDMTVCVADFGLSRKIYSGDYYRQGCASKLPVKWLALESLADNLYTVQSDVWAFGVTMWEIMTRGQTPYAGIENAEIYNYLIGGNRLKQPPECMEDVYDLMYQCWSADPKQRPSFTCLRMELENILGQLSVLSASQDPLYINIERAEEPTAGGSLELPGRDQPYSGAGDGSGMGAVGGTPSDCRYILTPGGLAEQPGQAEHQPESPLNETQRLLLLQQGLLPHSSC

[10] = target: T2, Tyrosine-protein kinase receptor TYRO3 (Homo sapiens); settings: at 1 µM
[11] = target: Tyrosine-protein kinase Yes (Homo sapiens) (UniProt P07947); settings: at 0.1 µM
[12] = target: Tyrosine-protein kinase Yes (Homo sapiens) (UniProt P07947); settings: at 1 µM
[13] = target: T3, Tyrosine-protein kinase ZAP-70 (Homo sapiens) (UniProt P43403); settings: at 0.1 µM
T3 sequence (whole entry): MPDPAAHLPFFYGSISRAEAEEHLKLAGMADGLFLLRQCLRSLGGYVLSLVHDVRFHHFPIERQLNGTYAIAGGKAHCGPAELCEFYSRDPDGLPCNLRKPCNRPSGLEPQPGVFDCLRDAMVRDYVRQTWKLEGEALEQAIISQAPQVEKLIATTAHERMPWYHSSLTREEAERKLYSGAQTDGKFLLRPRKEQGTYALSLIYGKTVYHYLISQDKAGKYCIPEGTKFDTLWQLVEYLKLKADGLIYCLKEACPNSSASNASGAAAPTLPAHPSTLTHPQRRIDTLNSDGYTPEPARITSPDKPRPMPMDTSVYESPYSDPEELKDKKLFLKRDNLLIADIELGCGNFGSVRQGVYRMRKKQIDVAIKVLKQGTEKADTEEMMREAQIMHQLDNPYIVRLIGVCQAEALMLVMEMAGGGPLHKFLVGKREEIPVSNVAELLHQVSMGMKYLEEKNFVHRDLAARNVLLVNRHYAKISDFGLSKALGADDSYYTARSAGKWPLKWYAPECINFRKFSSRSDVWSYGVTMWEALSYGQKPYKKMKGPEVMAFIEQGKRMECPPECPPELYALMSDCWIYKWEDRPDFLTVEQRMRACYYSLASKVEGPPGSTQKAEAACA

[14] = target: T3, Tyrosine-protein kinase ZAP-70 (Homo sapiens); settings: at 1 µM
[15] = target: Serine/threonine-protein kinase B-raf (Homo sapiens) (UniProt P15056); settings: at 0.1 µM
[16] = target: Serine/threonine-protein kinase B-raf (Homo sapiens) (UniProt P15056); settings: at 1 µM
[17] = tested on: Serine/threonine-protein kinase B-raf (Homo sapiens), P15056 [V600E]; settings: at 0.1 µM
[18] = tested on: Serine/threonine-protein kinase B-raf (Homo sapiens), P15056 [V600E]; settings: at 1 µM
[19] = target: RAF proto-oncogene serine/threonine-protein kinase (Homo sapiens) (UniProt P04049); settings: at 0.1 µM;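 note: values are mean CRAF kinase inhibition from profiling of the GSK Published Kinase Inhibitor Set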
[20] = target: Receptor-type tyrosine-protein kinase FLT3 (Homo sapiens) (UniProt P36888); settings: at 1 µM

Sequence of Non-receptor tyrosine-protein kinase TYK2 (Homo sapiens) (P29597 whole entry): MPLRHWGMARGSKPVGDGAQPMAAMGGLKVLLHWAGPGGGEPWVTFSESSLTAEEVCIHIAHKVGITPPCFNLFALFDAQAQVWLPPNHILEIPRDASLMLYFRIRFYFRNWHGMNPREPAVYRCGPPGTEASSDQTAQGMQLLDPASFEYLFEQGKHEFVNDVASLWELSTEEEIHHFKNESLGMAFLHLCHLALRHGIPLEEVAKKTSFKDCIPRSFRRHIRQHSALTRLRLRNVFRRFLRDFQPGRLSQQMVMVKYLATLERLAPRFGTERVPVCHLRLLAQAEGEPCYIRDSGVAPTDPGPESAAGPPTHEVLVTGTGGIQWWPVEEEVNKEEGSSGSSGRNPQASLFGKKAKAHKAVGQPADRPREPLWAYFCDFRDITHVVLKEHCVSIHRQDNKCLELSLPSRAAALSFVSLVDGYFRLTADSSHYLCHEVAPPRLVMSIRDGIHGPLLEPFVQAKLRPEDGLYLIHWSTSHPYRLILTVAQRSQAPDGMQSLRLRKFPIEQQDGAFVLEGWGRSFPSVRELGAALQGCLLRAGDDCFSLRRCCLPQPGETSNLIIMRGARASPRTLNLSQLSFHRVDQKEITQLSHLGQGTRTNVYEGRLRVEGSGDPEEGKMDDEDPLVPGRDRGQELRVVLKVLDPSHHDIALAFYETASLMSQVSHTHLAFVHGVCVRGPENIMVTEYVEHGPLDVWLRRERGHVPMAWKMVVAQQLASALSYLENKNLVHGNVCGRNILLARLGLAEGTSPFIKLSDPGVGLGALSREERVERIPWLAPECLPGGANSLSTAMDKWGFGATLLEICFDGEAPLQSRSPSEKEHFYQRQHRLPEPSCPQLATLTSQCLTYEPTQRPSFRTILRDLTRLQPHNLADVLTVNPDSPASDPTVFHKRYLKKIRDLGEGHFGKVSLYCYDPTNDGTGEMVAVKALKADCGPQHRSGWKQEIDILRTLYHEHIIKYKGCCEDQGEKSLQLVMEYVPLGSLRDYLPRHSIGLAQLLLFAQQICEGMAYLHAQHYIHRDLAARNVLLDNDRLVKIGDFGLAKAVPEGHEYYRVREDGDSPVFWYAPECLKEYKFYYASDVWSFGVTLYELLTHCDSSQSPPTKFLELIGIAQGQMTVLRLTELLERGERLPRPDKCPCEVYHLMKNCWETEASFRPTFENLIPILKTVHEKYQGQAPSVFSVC
Sequence of RAF proto-oncogene serine/threonine-protein kinase (Homo sapiens) (P04049 whole entry): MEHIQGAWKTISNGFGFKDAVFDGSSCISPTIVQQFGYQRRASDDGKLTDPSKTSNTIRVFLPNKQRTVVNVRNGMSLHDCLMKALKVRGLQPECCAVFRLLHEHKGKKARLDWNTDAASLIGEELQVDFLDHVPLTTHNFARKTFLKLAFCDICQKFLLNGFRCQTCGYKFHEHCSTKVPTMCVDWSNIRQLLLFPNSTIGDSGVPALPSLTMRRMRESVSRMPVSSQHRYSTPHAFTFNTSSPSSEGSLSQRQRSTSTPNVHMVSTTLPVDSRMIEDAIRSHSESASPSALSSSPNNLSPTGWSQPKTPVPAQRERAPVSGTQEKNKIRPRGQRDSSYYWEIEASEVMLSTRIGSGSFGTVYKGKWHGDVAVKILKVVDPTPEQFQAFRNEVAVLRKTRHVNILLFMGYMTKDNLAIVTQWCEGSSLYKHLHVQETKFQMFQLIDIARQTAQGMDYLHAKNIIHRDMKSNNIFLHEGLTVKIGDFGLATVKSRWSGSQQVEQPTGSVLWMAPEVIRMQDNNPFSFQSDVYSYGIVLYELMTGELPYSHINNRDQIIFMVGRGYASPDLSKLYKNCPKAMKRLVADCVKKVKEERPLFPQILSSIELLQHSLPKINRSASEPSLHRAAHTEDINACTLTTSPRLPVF
Sequence of Tyrosine-protein kinase Yes (Homo sapiens) (P07947 2-543 limits assumed): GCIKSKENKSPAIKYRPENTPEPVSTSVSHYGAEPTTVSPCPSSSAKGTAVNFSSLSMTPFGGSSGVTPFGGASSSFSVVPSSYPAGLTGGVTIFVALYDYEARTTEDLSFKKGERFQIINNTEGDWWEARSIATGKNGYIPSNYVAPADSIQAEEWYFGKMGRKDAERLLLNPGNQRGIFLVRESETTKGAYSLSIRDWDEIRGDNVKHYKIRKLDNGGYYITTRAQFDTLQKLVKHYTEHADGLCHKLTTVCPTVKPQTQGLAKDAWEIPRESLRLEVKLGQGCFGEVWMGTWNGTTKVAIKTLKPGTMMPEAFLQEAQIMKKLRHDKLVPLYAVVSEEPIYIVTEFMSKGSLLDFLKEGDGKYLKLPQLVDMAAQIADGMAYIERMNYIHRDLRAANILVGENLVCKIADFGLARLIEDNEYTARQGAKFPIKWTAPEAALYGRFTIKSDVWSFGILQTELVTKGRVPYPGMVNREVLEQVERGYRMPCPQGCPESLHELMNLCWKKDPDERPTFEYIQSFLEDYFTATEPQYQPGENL
Sequence of Serine/threonine-protein kinase B-raf (Homo sapiens) (P15056 whole entry): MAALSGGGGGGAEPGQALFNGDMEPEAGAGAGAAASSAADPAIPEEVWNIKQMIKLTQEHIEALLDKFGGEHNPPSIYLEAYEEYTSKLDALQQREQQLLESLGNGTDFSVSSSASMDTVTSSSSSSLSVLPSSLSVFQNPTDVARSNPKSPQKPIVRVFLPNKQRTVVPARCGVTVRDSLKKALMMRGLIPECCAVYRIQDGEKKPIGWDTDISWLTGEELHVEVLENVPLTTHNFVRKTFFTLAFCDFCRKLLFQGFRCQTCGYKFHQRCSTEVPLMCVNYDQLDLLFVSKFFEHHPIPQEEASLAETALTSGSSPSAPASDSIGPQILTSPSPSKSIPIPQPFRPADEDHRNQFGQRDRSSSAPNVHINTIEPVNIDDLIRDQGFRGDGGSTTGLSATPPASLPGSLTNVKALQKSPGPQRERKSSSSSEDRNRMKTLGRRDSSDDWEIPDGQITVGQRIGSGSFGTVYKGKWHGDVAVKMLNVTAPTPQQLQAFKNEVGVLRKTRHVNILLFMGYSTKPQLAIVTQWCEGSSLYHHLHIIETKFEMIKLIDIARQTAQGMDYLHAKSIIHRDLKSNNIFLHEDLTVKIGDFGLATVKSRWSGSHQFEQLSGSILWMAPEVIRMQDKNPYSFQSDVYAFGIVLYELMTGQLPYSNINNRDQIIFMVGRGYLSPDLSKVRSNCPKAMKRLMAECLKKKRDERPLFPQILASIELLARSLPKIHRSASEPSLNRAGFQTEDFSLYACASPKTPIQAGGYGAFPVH
Sequence of Fibroblast growth factor receptor 4 (Homo sapiens) (P22455 22-802 limits assumed): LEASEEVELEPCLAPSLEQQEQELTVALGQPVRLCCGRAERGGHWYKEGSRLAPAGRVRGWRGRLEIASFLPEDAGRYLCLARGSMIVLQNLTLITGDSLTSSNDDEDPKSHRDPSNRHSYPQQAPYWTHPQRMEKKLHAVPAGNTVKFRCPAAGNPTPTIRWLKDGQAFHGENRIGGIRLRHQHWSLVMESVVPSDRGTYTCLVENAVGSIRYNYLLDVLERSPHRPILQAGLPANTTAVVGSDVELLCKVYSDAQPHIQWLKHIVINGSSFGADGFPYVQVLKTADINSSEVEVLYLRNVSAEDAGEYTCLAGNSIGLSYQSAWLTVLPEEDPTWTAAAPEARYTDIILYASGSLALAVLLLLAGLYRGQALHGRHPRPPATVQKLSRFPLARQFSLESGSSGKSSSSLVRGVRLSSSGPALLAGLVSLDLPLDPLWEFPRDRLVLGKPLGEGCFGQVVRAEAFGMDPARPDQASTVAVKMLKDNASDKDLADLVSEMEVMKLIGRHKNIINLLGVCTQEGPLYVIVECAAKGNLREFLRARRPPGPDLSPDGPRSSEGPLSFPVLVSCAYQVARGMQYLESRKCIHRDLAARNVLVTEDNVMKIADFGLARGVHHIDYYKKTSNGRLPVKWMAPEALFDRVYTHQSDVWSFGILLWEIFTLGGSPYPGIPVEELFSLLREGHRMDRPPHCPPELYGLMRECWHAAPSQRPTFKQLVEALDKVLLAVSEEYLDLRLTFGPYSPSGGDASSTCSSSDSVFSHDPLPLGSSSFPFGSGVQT
Sequence of Serine/threonine-protein kinase B-raf (Homo sapiens), P15056 [V600E] (P15056 whole entry V600E): as the sequence (P15056 whole entry) above, with V600E counted along it
Sequence of Tyrosine-protein kinase Fgr (Homo sapiens) (P09769 2-529 limits assumed): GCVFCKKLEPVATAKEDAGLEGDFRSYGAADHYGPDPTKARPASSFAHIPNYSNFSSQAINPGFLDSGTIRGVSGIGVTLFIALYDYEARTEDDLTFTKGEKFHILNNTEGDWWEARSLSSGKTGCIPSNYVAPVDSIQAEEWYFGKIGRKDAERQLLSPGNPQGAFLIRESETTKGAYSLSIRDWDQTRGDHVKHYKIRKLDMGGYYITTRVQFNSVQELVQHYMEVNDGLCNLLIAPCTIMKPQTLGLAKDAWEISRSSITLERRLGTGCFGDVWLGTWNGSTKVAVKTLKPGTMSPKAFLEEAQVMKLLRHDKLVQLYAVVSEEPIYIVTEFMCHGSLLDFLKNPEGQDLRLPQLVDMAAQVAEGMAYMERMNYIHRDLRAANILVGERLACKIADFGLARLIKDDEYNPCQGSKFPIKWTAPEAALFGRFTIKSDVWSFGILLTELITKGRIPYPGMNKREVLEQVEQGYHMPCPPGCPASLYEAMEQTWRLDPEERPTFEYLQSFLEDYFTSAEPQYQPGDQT

| Structure (SMILES) | inhibition [1] | inhibition [2] | inhibition [3] | inhibition [4] | inhibition [5] | inhibition [6] | inhibition [7] | inhibition [8] | inhibition [9] | inhibition [10] | inhibition [11] | inhibition [12] | inhibition [13] | inhibition [14] | inhibition [15] | inhibition [16] | inhibition [17] | inhibition [18] | inhibition [19] | inhibition [20] |
| --- | --- | --- | --- | --- | --- | --- | --- | --- | --- | --- | --- | --- | --- | --- | --- | --- | --- | --- | --- | --- |
| COc1ccc(-c2oc3ncnc(N)c3c2-c2ccc(NC(=O)Nc3cc(C(F)(F)F)ccc3F)cc2)cc1 | 48.5% | 17% | 61% | 47.8% | 96.7% | 22.1% | 12.7% | 0.14% | 8.25% | 49.4% | 15.7% | 80.1% | 0.23% | 4.77% | 6.96% | 19.6% | 8.1% | 23.9% | 2.02% | – |
| COc1ccc(-c2cc3c(N)ncnc3o2)cc1 | -1.73% | 1.49% | 7.14% | -0.2% | 0.12% | -0.73% | -4.44% | 3.74% | -0.51% | 2.56% | 0.83% | 6.69% | -2.99% | -0.14% | -1.18% | -0.19% | -0.23% | 1.67% | 1.23% | -0.84% |
| Nc1nc(-c2cccc(Cl)c2)c(-c2ccc3ncccc3n2)s1 | 2.06% | 4.53% | 4.6% | 0.88% | 3.45% | 2.09% | -4.43% | -0.72% | 3.62% | 5.98% | 4.06% | 18.4% | 4.31% | 3.94% | 7.17% | 9.65% | 7.28% | 8.63% | -1.17% | 2% |
| CCOc1ccc2c(-c3ccnc(Nc4cccc(C(F)(F)F)c4)n3)cnn2n1 | -0.95% | 2.53% | 5.2% | -0.98% | 1.9% | -0.37% | – | 0% | 0.79% | 2.7% | 0.08% | 3.08% | 0.89% | 2.78% | 3.46% | 1.64% | 3.04% | 0.8% | -2.28% | 5.14% |
| CCCN(CCS(C)(=O)=O)Cc1ccc(-c2ccc3ncnc(Nc4ccc(OCc5cccc(F)c5)c(Cl)c4)c3c2)o1 | 3.7% | 3.69% | 7.51% | -1% | 1.07% | 0.88% | 1.48% | -0.78% | 2.08% | 1.99% | 1.86% | 8.75% | – | 1.73% | 3.07% | 3.72% | 3.15% | 3.85% | 1.57% | 1.93% |
| Cc1cccc(Nc2ncc(-c3ccccc3)o2)c1 | 1.36% | 2.72% | 9.59% | 1.05% | 11% | 39.8% | -4.74% | -4.11% | 1.56% | 4.61% | 0.94% | 11.3% | 1.66% | 1.24% | 2.32% | 6.08% | 3.58% | 3.05% | 0.64% | 81% |
| CC1=C(C(=O)Nc2cc(Cl)c3[nH]ncc3c2)C(c2ccc(C(F)(F)F)cc2)CC(=O)N1 (configuration not stated) | 2.25% | 2.78% | 4.88% | -0.55% | -1.53% | 1.66% | -4.83% | -1.04% | 3.7% | 5.41% | 6.96% | 27.4% | 3.23% | 3.9% | 9.34% | 35.7% | 10.2% | 35.6% | 0.78% | 3.1% |
